Bcl-2 Bim block = inhibitors of Bim-Bcl-2 binding, primary screen, biochemical, multiplexed, human Bcl-2 family; AID 950, 2007; Bead-based flow cytometry, Bim peptide-Bcl-2 binding; inhibition, % at 10 µM; actives 0.06% (n = 190,000); in the data active means inhibition above about 40%
Bim-Bcl-W = inhibitors of Bim binding to Bcl-W, primary screen, biochemical, multiplexed, bead-based flow cytometry; actives 0.02% (n = 190,000); Bcl-2-like protein 2 (Homo sapiens), Q92843; Bim peptide-Bcl-W binding; inhibition, % at 10 µM;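 further: higher means less fluorescent Bim peptide bound to Bcl-W beads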
Target sequence (Q92843 whole entry, looked up): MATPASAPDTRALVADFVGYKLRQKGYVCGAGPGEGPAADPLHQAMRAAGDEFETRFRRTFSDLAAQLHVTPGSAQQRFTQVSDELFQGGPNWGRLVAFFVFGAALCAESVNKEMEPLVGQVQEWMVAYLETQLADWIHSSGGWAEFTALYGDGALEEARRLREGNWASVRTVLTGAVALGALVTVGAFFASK
Bim-Bfl-1 = inhibitors of Bim binding to Bfl-1, primary screen, biochemical, multiplexed, bead-based flow cytometry; Bcl-2-related protein A1 (Homo sapiens), Q16548; Bim-Bfl-1 binding inhibition; inhibition, % at 10 µM; actives 0.12% (n = 190,000); AID 1008, 2008
Target sequence (Q16548 whole entry, looked up): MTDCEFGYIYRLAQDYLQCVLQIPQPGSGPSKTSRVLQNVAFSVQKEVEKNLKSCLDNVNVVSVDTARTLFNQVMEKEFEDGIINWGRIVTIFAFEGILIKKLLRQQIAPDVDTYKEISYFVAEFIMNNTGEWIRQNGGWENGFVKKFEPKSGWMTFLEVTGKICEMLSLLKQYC
Bim-Bcl-XL = inhibitors of Bim-Bcl-XL binding, primary screen, biochemical, multiplexed, bead flow cytometry, human Bcl-XL. Bcl-2-like protein 1 (Homo sapiens), Q07817. Bim peptide-Bcl-XL binding, fluorescence. AID 1007, 2008. inhibition, % at 10 µM. actives 0.04% (n = 190,000)
Target sequence (Q07817 whole entry, looked up): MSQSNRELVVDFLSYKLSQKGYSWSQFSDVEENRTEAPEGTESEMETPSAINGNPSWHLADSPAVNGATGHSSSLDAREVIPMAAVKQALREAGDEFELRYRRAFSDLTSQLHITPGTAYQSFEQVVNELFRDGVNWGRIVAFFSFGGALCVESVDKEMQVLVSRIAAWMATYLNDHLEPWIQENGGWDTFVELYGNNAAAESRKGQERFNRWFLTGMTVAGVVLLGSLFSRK
Bcl-B Bim block = inhibitors of Bim-Bcl-B binding, primary screen, biochemical, multiplexed, human Bcl-2 family; inhibition, % at 10 µM; AID 951, 2007; actives 0.073% (n = 190,000); bead-based flow cytometry, Bim peptide-Bcl-B binding; Bcl-2-like protein 10 (Homo sapiens), Q9HD36
Large screens that a line does not name were inactive. In the library only some 0.18% were active in any assay of this set; here they are far more common. Unless noted, no stated cut-off is given here; in the data, active means inhibition above about 40%.

CC1CCCC(C)N1C(=O)CSc1nc(N)c(-c2ccccc2)c(=O)[nH]1 (configuration not stated)	none
C=CCn1c(C)cc(-c2csc(N)n2)c1C	none
CCN(CC)S(=O)(=O)c1ccc(-c2nnc(SCc3nnc(-c4ccccc4)o3)o2)cc1	none
CC(C)(C)NC(=O)CCN(/N=C/c1ccc([N+](=O)[O-])o1)C1=NS(=O)(=O)c2ccccc21	Bim-Bcl-XL 53
CC1=CC(=O)c2c(O)ccc(O)c2C1=O	Bim-Bcl-W 45, Bim-Bfl-1 66
CC(C)c1ccc(C2CC(c3ccc(Br)cc3)=NN2C(N)=S)cc1 (configuration not stated)	Bcl-B Bim block 66.0
Cc1cccc(C(=O)N(Cc2nc3ccccc3c(=O)[nH]2)C2CCCCC2)c1	none
O=C1c2ccccc2-c2onc3ccc(NCc4ccco4)c1c23	Bcl-2 Bim block 48, Bim-Bcl-W 70, Bim-Bfl-1 40, Bim-Bcl-XL 76, Bcl-B Bim block 41
CCN1/C(=C/C=C/c2oc3ccc4ccccc4c3[n+]2CC)Oc2ccc3ccccc3c21	Bim-Bcl-XL 45
CC(=O)OCC1CCCC2=C(C)C(=O)CCC21COC(C)=O (configuration not stated)	none
N#Cc1cc(-c2ccccc2)nn1-c1ccccc1	Bim-Bfl-1 57.0
CCOC(=O)CSC1=NC(=O)/C(=C\c2ccc(Cl)cc2)S1	Bim-Bfl-1 46
Cc1ccc(NC(=O)CCC(=O)N/N=C/c2cccs2)cc1	none
CC1(C)SC(=S)N(NC(=O)Nc2ccccc2)C1N(O)C(=O)Nc1cccc2ccccc12 (configuration not stated)	Bim-Bfl-1 48.0, Bim-Bcl-XL 45.0
O=C(NCCCO)c1ccc2nc(-c3ccco3)c(-c3ccco3)nc2c1	Bim-Bfl-1 52.0
O=C(NN1CCN(Cc2ccccc2)CC1)c1ccc(N2CCOCC2)c([N+](=O)[O-])c1	none
CN(C)CCNC(=S)Nc1ccc(F)c(F)c1F	none
CN(Cc1ccccc1)C(=O)c1[nH]cnc1C(=O)N[C@@H](CCCCNC(=O)OC(C)(C)C)C(=O)OC(C)(C)C	Bcl-2 Bim block 83.0, Bim-Bfl-1 45.0, Bcl-B Bim block 73.0
C=CCNc1nc(=S)[nH]c2cc(OC)c(OC)cc12	none
CC[n+]1c(/C=C/N(C)c2ccccc2)oc2ccc(Cl)cc21	none
CNc1nc2ccccc2n1/N=C/c1cccc(OC)c1OC	Bcl-2 Bim block 92.0 (no result: Bim-Bfl-1, Bcl-B Bim block)
CC(=O)c1ccc(NC(=O)c2ccc3nc(-c4ccco4)c(-c4ccco4)nc3c2)cc1	Bim-Bfl-1 51.0
Cc1ccc(Cl)c(OCCCCN(C)Cc2ccccc2)c1	none
CC1=C(C(=O)Nc2ccccn2)C(c2ccc(Cl)cc2Cl)NC(=S)N1 (configuration not stated)	none
COc1cc2[nH]c(=S)nc(NCCc3ccc(C)cc3)c2cc1OC	none
CCN(CC)c1ccc2c(c1)CCCN2	Bcl-2 Bim block 41.0, Bim-Bcl-W 49.0, Bim-Bfl-1 62.0
CN1C(=O)/C(=C/c2ccc(-c3ccccc3[N+](=O)[O-])o2)SC1=Nc1ccc(Cl)c(C(=O)O)c1	Bim-Bcl-W 44.0, Bim-Bcl-XL 64.0, Bcl-B Bim block 44.0
CCNc1ccc2noc3c2c1C(=O)c1ccccc1-3	none
CN(CCCOc1ccccc1Br)Cc1ccccc1	Bcl-2 Bim block 91.0, Bim-Bcl-W 98.0, Bim-Bfl-1 99.0, Bim-Bcl-XL 102.0, Bcl-B Bim block 108.0
Cc1nnc(NCc2n[nH]c(=O)c3ccccc23)c2ccccc12	Bcl-B Bim block 57.0
O=C(NC(Cc1ccccc1)C(=O)O)/C(=C/c1ccc(F)cc1)NC(=O)c1ccccc1 (configuration not stated)	none
COc1cc(CNc2ccc(N3CCCC3)cc2)ccc1OCc1ccccc1	Bim-Bfl-1 47.0
O=C(C[n+]1ccc(-c2nnc3n2CCC3)cc1)c1ccc(Cl)c(Cl)c1	Bcl-B Bim block 43
CCOc1ccc2noc3c2c1C(=O)c1ccccc1-3	none
CN=C(NC1CCCCC1)c1ccc(Cl)cc1	Bim-Bfl-1 49
Cc1ccc(C)c(Oc2ncnc(N)c2[N+](=O)[O-])c1	Bim-Bfl-1 43.0, Bim-Bcl-XL 46.0
O=C(c1ccco1)N1CCN(S(=O)(=O)c2ccc(S(=O)(=O)NC3CCCCC3)cc2)CC1	none
O=C(COc1ncnc2ccc(Br)cc12)Nc1ccc(N2CCOCC2)cc1	none
CCCCc1ccc(NC(=S)NCc2ccc(OC)cc2)cc1	Bcl-2 Bim block 44.0, Bcl-B Bim block 51.0
CCC(/C=C1\Sc2ccc(OC)cc2N1CC)=C\c1sc2ccc(OC)cc2[n+]1CCCS(=O)(=O)[O-]	none
O=C(Cn1cnc2c(nnn2Cc2ccc(F)cc2)c1=O)NCc1ccco1	none
O=C1Nc2ccc([N+](=O)[O-])cc2OC1CCN1CCN(Cc2ccc3c(c2)OCO3)CC1 (configuration not stated)	Bcl-2 Bim block 72.0, Bim-Bfl-1 47.0, Bcl-B Bim block 73.0
COc1ccc(-c2cc(-c3n[nH]c(=S)n3-c3cccc4ccccc34)[nH]n2)cc1	none
O=C(O)c1nn(-c2ccc(Cl)cc2)ccc1=O	none
CC(C)(C)OC(=O)NCCCC[C@H](NC(=O)c1nc[nH]c1C(=O)NCc1ccccc1)C(=O)OC(C)(C)C	none
COc1ccccc1-n1c(-c2cc(-c3ccc(F)cc3)n[nH]2)n[nH]c1=S	Bcl-2 Bim block 44, Bim-Bcl-W 47
Cc1ccc(NC(=O)COC(=O)CNC(=O)c2ccc3ccccc3c2)c([N+](=O)[O-])c1	none
Nc1ccc(N2CCCCCC2)cc1	Bim-Bfl-1 43
Cc1ccc(/C=C/C2=Cc3c(sc(NC(=O)CSc4n[nH]c(N)n4)c3C#N)C(C)(C)C2)o1	Bim-Bfl-1 47.0
CN(C)CCNC(=O)C(=O)C1C(=O)Nc2ccccc21 (configuration not stated)	Bcl-2 Bim block 78.0, Bim-Bfl-1 52.0, Bcl-B Bim block 70.0
C/C(=N\NC(=O)Cc1cccn1C)c1ccc2ccccc2c1	Bcl-2 Bim block 50.0, Bcl-B Bim block 46.0
O=C(NCCO)Nc1ccc2nc(-c3ccco3)c(-c3ccco3)nc2c1	Bim-Bfl-1 43.0
O=C1c2ccccc2-c2onc3ccc(N4CCCC4)c1c23	Bcl-2 Bim block 46, Bim-Bcl-W 63, Bim-Bfl-1 42, Bim-Bcl-XL 63
C(=N\Nc1nc2ccccc2[nH]1)/c1ccncc1	none
Cc1sc(NC(=O)Cn2cnnn2)nc1-c1ccc(Cl)cc1	Bcl-2 Bim block 84.0, Bim-Bfl-1 53.0, Bcl-B Bim block 67.0
Cc1cc(C)c(C)c(Oc2ncnc(N)c2[N+](=O)[O-])c1	none

Bioassay records (PubChem)
